According to PubChem BioAssay AID2284359 (EPA ToxCast):
Records with an inconclusive call do not appear. Activity calls are given as the source filed them. Rule for the calls: active = hit-call score of the fitted dose curve at least 0.9, where 1 is the maximum; inconclusive = response in the unintended direction; inactive = score below 0.9.

Experiment: ATG_M_06_EcoTox2: Attagene TRANS-FACTORIAL EcoTox-2 HepG2 Assay for M06 Transcription Factor (Internal Marker)
Experimental: ATG_EcoTox2 is a cell-based, multiplexed assay created by modifying the existing Attagene TRANS-FACTORIAL system to include a panel of nuclear receptors from some or all the following species: human (Homo sapiens), african clawed frog (Xenopus laevis), rainbow trout (Oncorhynchus mykiss), japanese medaka (Oryzias latipes), and zebrafish (Danio rerio). The ECOTOX2-FACTORIAL format uses HepG2, a human liver cell line, with measurements taken at 24 hours after chemical dosing in a 24-well plate. ATG_M_06_EcoTox2 is one of 29 assay components calculated in the ATG_EcoTox2 assay. It is designed to make measurements of mRNA induction, a form of inducible reporter, as detected with fluorescence intensity signals by Reverse transcription polymerase chain reaction (RT-PCR) and Capillary electrophoresis technology.The assay endpoint ATG_M_06_EcoTox2 was analyzed in the positive analysis fitting direction relative to DMSO as the negative control and baseline of activity. Using a type of inducible reporter, measures of mRNA for gain-of-signal activity can be used to understand the background control at the transcription factor-level as they relate to the gene. Furthermore, this assay endpoint can be referred to as a secondary readout, because this assay has produced multiple assay endpoints where this one serves a background control function. To generalize the intended target to other relatable targets, this assay endpoint is annotated to the background measurement intended target family, where the subfamily is internal marker.
Human liver HepG2 cells are transiently transfected with multiple reporter transcription units (MRTUs) in 6-well plates using FuGene 6 reagent (Roche; 3 ml FuGene/1 mg DNA). The MRTU constructs are regulated by a cis-regulating element (promoter). Each RTU expresses a GAL4-UAS that regulates the transcription of a nearby target reporter gene sequence. A major difference between the CIS and TRANS system is that in CIS activities of endogenous TFs are measured, whereas the TRANS assay evaluates changes in activities of exogenous, chimeric NR-Gal4 proteins. […] At the end of 24 hour incubation, total RNA was isolated using TriZol reagent (Invitrogen). The isolated RNA is then reverse-transcribed using oligo(dT) primer and Mo-MLV reverse transcriptase (Invitrogen) with DNAse I (Ambion) treatment for 30 min. The one-tenth of the produced cDNA was amplified by PCR using Taq DNA polymerase (Invitrogen) and two reporter sequence-specific primers. […] The fragments were purified using Qiaquick PCR columns (Qiagen), analyzed on an ABI 3130xL genetic analyzer (Applied Biosystems) with peak positions identified by using a set of X-rhodamine (ROX)-labeled MapMarker1000 molecular weight standards (BioVentures). […]
With `O=P(Oc1ccccc1)(Oc1ccccc1)Oc1ccccc1` the outcome was “inactive”. With `O=C(O)C(F)(F)C(F)(F)C(F)(F)C(F)(F)C(F)(F)C(F)(F)C(F)(F)F` the outcome was “inactive”. In the case of `O=S(=O)(O)C(F)(F)C(F)(F)C(F)(F)C(F)(F)C(F)(F)C(F)(F)F`, the outcome is reported as “inactive”. With `CCCCOCN(C(=O)CCl)c1c(CC)cccc1CC` the outcome was “inactive”.
